PP5 inh: blocks human protein phosphatase 5 activity. AID 1987. 0.18% of 320,000 active. P53041. purified PP5c, OMFP substrate fluorescence. inhibition, % at 6.7 µM;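 active = inhibition above the campaign's mean inhibition across all tested compounds plus 3 SD, cut at about 9.5% in these data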;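 also: 0% = DMSO only and 100% = 100 µM cantharidin control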
ALR H2O2 inh: inhibitors of human sulfhydryl oxidase ALR | P55789 | purified ALR, DTT oxidation, H2O2 HRP-luminol luminescence | inhibition, % (concentration not given with the values) | 3.8% of 290,000 active;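 active = mean replicate inhibition above about 79%, with every replicate also reaching it, limit read from the data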
Target sequence (P55789 whole entry, looked up): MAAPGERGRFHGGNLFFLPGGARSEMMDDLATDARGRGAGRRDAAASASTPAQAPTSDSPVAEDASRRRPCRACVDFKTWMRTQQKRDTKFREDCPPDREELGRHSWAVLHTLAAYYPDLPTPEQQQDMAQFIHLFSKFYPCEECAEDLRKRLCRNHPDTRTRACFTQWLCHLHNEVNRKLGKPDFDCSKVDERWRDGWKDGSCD
Calb FLC: affects C. albicans growth with fluconazole; AID 1979; 0.57% of 300,000 active; growth inhibition, % (concentration not given with the values); C. albicans CaCi-2 (fluconazole-resistant clinical isolate) + fluconazole, Alamar Blue growth, 48 h;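 active = growth inhibition above about 58% in most replicates, limit read from the data, passing the limit was not always enough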;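 also: all wells also contain fluconazole at 8 µg/ml as a sub-toxic cotreatment; 0% = median of DMSO wells and 100% = median of geldanamycin control wells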
PP1 counter: PP1-alpha (human) inhibition in PP5 counter-screen; P62136; AID 2235; purified PP1alpha, OMFP fluorescence; inhibition, % at 6.7 µM; 0.9% of 320,000 active;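 active = inhibition above the mean inhibition of all tested compounds plus 3 SD, computed separately for each screening campaign, cut at about 15% in these data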
Target sequence (P62136 whole entry, looked up): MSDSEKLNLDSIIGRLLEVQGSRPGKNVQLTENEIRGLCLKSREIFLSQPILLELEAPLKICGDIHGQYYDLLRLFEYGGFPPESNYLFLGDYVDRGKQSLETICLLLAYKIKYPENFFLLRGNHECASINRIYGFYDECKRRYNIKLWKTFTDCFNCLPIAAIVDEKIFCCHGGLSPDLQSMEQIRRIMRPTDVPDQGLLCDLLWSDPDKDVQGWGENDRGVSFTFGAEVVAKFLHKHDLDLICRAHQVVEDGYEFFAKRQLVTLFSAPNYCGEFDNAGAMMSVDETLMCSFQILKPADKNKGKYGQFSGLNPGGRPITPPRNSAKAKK
CSC inhib: cancer stem cell inhibition | cancer stem cell-like cells viability, luminescence | inhibition, % at 7.5 µM | 1.1% of 300,000 active; in the data active = inhibition above about 75%; tested in HMLE shEcad cells
An asterisk follows results filed as active. Rows were chosen to be rich in hits. Some 5.4% of all compounds tested hit in one or more screens of this group.

Screening CCN(CC)c1ccc(NC(=O)CN2C(=O)CSc3ncccc32)c(C)c1 returned PP5 inh 0, ALR H2O2 inh 97*, Calb FLC -3, PP1 counter -2 and CSC inhib 5.
`CC(C)(C)C1CCC(=NNc2nc3ccccc3[nH]2)CC1` (stereo not given) gave PP5 inh 0, ALR H2O2 inh 98*, Calb FLC -3, PP1 counter -1 and CSC inhib -10.
For Cc1cc(C(=O)O)ccc1N/C=C1\CCCC(C)C1=O (stereo not given) the results were PP5 inh 2, ALR H2O2 inh 44, Calb FLC -9, PP1 counter 3 and CSC inhib -8.
C=CCOc1ccc(C(c2c(O)nc(SC)[nH]c2=O)c2c(O)nc(SC)[nH]c2=O)cc1 was read as PP5 inh 3, ALR H2O2 inh 90*, Calb FLC -3, PP1 counter 6 and CSC inhib -6.
For N#Cc1c2n(c3c(=O)n(Cc4ccc(Cl)cc4)cnc13)CCCCC2 the results were PP5 inh 5, Calb FLC -1, PP1 counter -3 and CSC inhib -12.
For N#CC1(NC(=O)COC(=O)c2ccc(-c3ccc(O)cc3)cc2)CCCCC1 the results were PP5 inh 2, ALR H2O2 inh 58, PP1 counter 16* and CSC inhib 8.
For CCOC(=O)c1c(CCl)nc2ccccc2c1-c1ccccc1 the results were PP5 inh -1, ALR H2O2 inh 96*, Calb FLC 3, PP1 counter 2 and CSC inhib -15.
Screening Cc1ccc(-c2cc(C(=O)Nc3c(C)n(C)n(-c4ccccc4)c3=O)[nH]n2)c(O)c1C returned PP5 inh 6, ALR H2O2 inh 97*, Calb FLC -1, PP1 counter 0 and CSC inhib -3.
`CCCN(CCC)C(=S)NC(=O)c1ccc(-c2ccccc2)cc1` gave PP5 inh 2, ALR H2O2 inh 99*, Calb FLC -6, PP1 counter 1 and CSC inhib 37.
O=C(Cn1nnc2c(cnn2-c2ccc(F)cc2)c1=O)OC1CCCCC1 was read as PP5 inh 4, ALR H2O2 inh -1, Calb FLC -5, PP1 counter -3 and CSC inhib -24.
CC(NC(=O)Cc1cccs1)C(c1cccs1)N1CCN(c2ccccc2F)CC1 (stereo not given) was read as PP5 inh 6, ALR H2O2 inh -6, Calb FLC -11, PP1 counter 4 and CSC inhib -2.
For Cc1ccc(CCNC(=O)CS(=O)Cc2nc(-c3cccc(C)c3)oc2C)cc1 (stereo not given) the results were PP5 inh 4, ALR H2O2 inh 99*, Calb FLC -4, PP1 counter 4 and CSC inhib 0.
Cc1ccc(OCC(=O)N(C)CC(=O)Nc2ccc(F)cc2)c([N+](=O)[O-])n1 was read as PP5 inh 2, ALR H2O2 inh -6, Calb FLC 4, PP1 counter -2 and CSC inhib 44.
Screening CCOc1ccccc1NC(=O)COC(=O)Cc1ccsc1 returned PP5 inh 1 and PP1 counter 3.
Screening CCn1c(SCC(=O)Nc2ccc3[nH]c(=O)[nH]c3c2)nnc1-c1ccccc1 returned PP5 inh 1, ALR H2O2 inh -8, Calb FLC -1, PP1 counter -7 and CSC inhib 8.
For c1ccc(N2CCN(CC3CCCCC3)CC2)cc1 the results were ALR H2O2 inh 21, Calb FLC -4 and CSC inhib 97*.
CCc1cccc2c(C(=O)C(NCCCOC)c3ccccc3)c[nH]c12 (stereo not given) was read as PP5 inh 4, ALR H2O2 inh 0, Calb FLC -4, PP1 counter -2 and CSC inhib 7.
For CC(C)C(C(=O)O)N1C(=O)/C(=C/c2cccn2C)SC1=S (stereo not given) the results were PP5 inh 1, ALR H2O2 inh 42, PP1 counter -6 and CSC inhib 3.
Screening Cc1cc(NC(=O)c2ccno2)no1 returned PP5 inh 1, ALR H2O2 inh -1, Calb FLC -10, PP1 counter -3 and CSC inhib 2.
`CCCCn1cnc2cc(NCc3ccncc3)ccc21` gave PP5 inh 4, ALR H2O2 inh 19, Calb FLC -25, PP1 counter -3 and CSC inhib -18.
For CSc1cccc(NC(=O)C2C3C=CC4(O3)C2C(=O)N(CCN2CCOCC2)C4C(=O)NC2CCCCC2)c1 (stereo not given) the results were PP5 inh 1, ALR H2O2 inh 4, Calb FLC -7, PP1 counter -1 and CSC inhib -12.
Cc1cccc(Sc2c([N+](=O)[O-])ncn2C)c1 was read as PP5 inh 0, ALR H2O2 inh 98*, Calb FLC 30, PP1 counter -1 and CSC inhib 8.
`N=C1S/C(=C\c2ccc(-c3ccccc3C(=O)O)o2)C(=O)N1c1ccc2c(c1)OCO2` gave Calb FLC -1.
Fc1ccccc1N1CCN(c2nnnn2-c2ccccc2)CC1 was read as PP5 inh -2, ALR H2O2 inh -3, Calb FLC 19, PP1 counter -3 and CSC inhib -4.
Screening COc1cccc(C2NC(CCSC)(C(=O)O)C3C(=O)N(C(C)C)C(=O)C23)c1O (stereo not given) returned PP5 inh -1, ALR H2O2 inh 98*, Calb FLC 21, PP1 counter -4 and CSC inhib -8.
O=C1C=C(N2CCCCC2)c2ccccc2C1=O was read as PP5 inh 5, ALR H2O2 inh -4, Calb FLC -18, PP1 counter 2 and CSC inhib 97*.
For Cc1ccc(-n2c(SCC(=O)N3CCCC3)nc3c(c2=O)SCC3)cc1 the results were PP5 inh 0, ALR H2O2 inh 87*, Calb FLC -6, PP1 counter 7 and CSC inhib 3.
CCOC(=O)c1ccc(NC(=O)Nc2ncccc2C)cc1 was read as PP5 inh -1, Calb FLC -4, PP1 counter -4 and CSC inhib -12.
For O=S(=O)(/C(=C/c1ccc(C(F)(F)F)cc1)c1nc2ccccc2[nH]1)c1ccccc1 the results were PP5 inh 1, ALR H2O2 inh 34, Calb FLC -5, PP1 counter -1 and CSC inhib 101*.
O=C(Nc1ccc(S(=O)(=O)NCc2ccco2)cc1)c1cccc(F)c1 was read as PP5 inh 2, Calb FLC -2, PP1 counter 0 and CSC inhib 6.
For COc1ccccc1NC(=O)Nc1ncccc1C the results were PP5 inh -1, ALR H2O2 inh 98*, Calb FLC 0, PP1 counter 1 and CSC inhib -4.
Screening CCN(CC)c1ccc(C=C2C(=O)OC(c3ccccc3)OC2=O)cc1 (stereo not given) returned PP5 inh 3, ALR H2O2 inh 26, Calb FLC -3, PP1 counter 1 and CSC inhib -6.
Screening NS(=O)(=O)c1ccc(N2CCCCCC2)c([N+](=O)[O-])c1 returned PP5 inh 0, ALR H2O2 inh -4, Calb FLC -11, PP1 counter -1 and CSC inhib 2.
For CCOc1cc(/C=N/NC(=O)C(=O)N2CCCC2)ccc1O the results were PP5 inh 2, ALR H2O2 inh 99*, Calb FLC -4 and PP1 counter -1.

Compound activity (PubChem BioAssay)
